Source: PubChem BioAssay (Tox21)
Several values for one entry are separate records, joined by “and”; a condition that tells them apart may be missing. Equal entries are not always repeated. Records with an inconclusive call do not appear. Where a call stands in place of a potency, no number is given. Activity calls are given as the source filed them. Unless noted, the call rests on the fitted dose curve; in most records, active means well fitted curve in the direction sought with a large enough effect in the repeat runs; inconclusive means weak or mixed curves; inactive means no such curve, though single readings can be large; an effect the other way counts as inactive or inconclusive.
Potency means the concentration at half of the fitted maximal effect.

Molecular target: Estrogen receptor (Homo sapiens) (UniProt P03372)
Sequence (P03372 whole entry, looked up): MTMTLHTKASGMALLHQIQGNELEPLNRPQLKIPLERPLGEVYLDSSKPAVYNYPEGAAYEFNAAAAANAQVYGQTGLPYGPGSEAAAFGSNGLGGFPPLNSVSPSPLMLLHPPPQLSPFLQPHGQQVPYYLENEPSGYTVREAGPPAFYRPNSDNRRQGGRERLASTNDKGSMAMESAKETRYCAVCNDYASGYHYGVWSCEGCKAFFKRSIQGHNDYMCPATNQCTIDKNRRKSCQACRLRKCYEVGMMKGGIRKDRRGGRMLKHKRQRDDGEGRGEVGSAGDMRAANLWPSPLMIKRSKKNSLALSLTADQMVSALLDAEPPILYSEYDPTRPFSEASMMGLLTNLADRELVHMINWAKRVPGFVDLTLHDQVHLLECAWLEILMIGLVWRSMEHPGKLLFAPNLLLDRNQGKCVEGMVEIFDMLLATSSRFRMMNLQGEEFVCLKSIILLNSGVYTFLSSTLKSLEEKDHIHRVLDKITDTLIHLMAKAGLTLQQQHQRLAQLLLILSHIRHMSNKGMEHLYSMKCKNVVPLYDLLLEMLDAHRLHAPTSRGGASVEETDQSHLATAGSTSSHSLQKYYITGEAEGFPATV
Assay: qHTS assay to identify small molecule agonists of the estrogen receptor alpha (ER-alpha) signaling pathway using the BG1 cell line (AID 743079); further: nearly all actives have a fitted effect of over 20% in size
Details: BG1Luc4E2 cells, ERE-luciferase agonist, 22 h; series mostly up to 70.3 µM; activation: at the top concentration
For `CCNc1nc(Cl)nc(NCC)n1`, the Potency was “inactive”. In the case of `Nc1ccc(-c2ccc(N)cc2)cc1`, the “activation” value was -10% (inactive). For `C1CCC(NC2CCCCC2)CC1`, the “activation” value was 1.71% (inactive). With `C[C@]12CCC(=O)C=C1CC[C@@H]1[C@@H]2CC[C@]2(C)C(=O)CC[C@@H]12` the Potency was 1.5 µM (active) and 4.25 µM (active) and 4.33 µM (active). With `OCCOc1ccccc1` the Potency was “inactive”. For `O=C(O)c1nc(Cl)ccc1Cl`, the Potency was “inactive”. With `Cc1cc(Cl)ccc1OCC(=O)O` the Potency was “inactive”. With `CC(Cl)(Cl)C(=O)O` the Potency was “inactive”. In the case of `Nc1ccc(Cl)cc1`, the “activation” value was -25.3% (inactive). With `Cc1cc(-c2ccc(N)c(C)c2)ccc1N` the Potency was “inactive”. In the case of `O=C(O)C(Cl)Cl`, the Potency was “inactive”. With `CCC(=O)C(CC(C)N(C)C)(c1ccccc1)c1ccccc1` (stereo not drawn) the Potency was “inactive”. With `Nc1ccc(-c2ccc(N)c(Cl)c2)cc1Cl` the Potency was 9.04 µM (active) and 6.86 µM (active). For `COP(=O)(OC)OC=C(Cl)Cl`, the Potency was “inactive”.

Tested on: not listed separately
Assay: qHTS assay to identify small molecule antagonists of the estrogen receptor alpha (ER-alpha) signaling pathway using the BG1 cell line (AID 743080; calls by dose curve;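 further: BG1 cells stimulated with 17beta-estradiol alongside compound; nearly all actives have a fitted effect of over 25% in size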)
Details: BG1Luc4E2 ERE-luciferase antagonist mode, luminescence; activity change, negative = inhibition: at 70.3 µM (top of the series) unless noted
Procedure, shortened: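 Readout is ONE-Glo luminescence, taken 30 min at room temperature after reagent addition, preceded by a CellTiter-Fluor viability read; BG1-Luc-4E2 cells had received compound and 17beta-estradiol for 21.5 h at 37 C.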
With `CCNc1nc(Cl)nc(NCC)n1` the Potency was “inactive”. In the case of `CCCCCCCCCCCCCC[P+](CCCCCC)(CCCCCC)CCCCCC`, the Potency was 4.88 µM (active) and 3.89 µM (active) and 3.43 µM (active). For `C1CCC(NC2CCCCC2)CC1`, the Potency was “inactive”. For `C[C@]12CCC(=O)C=C1CC[C@@H]1[C@@H]2CC[C@]2(C)C(=O)CC[C@@H]12`, the “activity change, negative = inhibition” value was 34.5% (inactive). With `OCCOc1ccccc1` the Potency was “inactive”. In the case of `O=C(O)c1nc(Cl)ccc1Cl`, the Potency was “inactive”. In the case of `Cc1cc(Cl)ccc1OCC(=O)O`, the Potency was “inactive”. For `CC(Cl)(Cl)C(=O)O`, the Potency was “inactive”. For `Nc1ccc(Cl)cc1`, the Potency was “inactive”. With `O=C(O)C(Cl)Cl` the Potency was “inactive”. For `CCC(=O)C(CC(C)N(C)C)(c1ccccc1)c1ccccc1` (stereo not drawn), the Potency was “inactive”. With `Nc1ccc(-c2ccc(N)c(Cl)c2)cc1Cl` the Potency was 64 µM (active). In the case of `COP(=O)(OC)OC=C(Cl)Cl`, the “activity change, negative = inhibition” value was 14.7% (inactive).

Tested on: not listed separately
Assay: qHTS assay to identify small molecule antagonists of the estrogen receptor alpha (ER-alpha) signaling pathway using the BG1 cell line - cell viability counter screen (AID 743081);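 further: compound given together with 17beta-estradiol as the ER stimulus; nearly all actives have a fitted effect of over 45% in size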
Details: BG1Luc4E2 viability, CellTiter-Fluor, 22 h; series mostly up to 70.3 µM; activity change, negative = cytotoxicity: at the top concentration
In the case of `CCNc1nc(Cl)nc(NCC)n1`, the Potency was “inactive”. For `CCCCn1cc[n+](C)c1`, the Potency was “inactive”. In the case of `CCCCCCCCCCCCCC[P+](CCCCCC)(CCCCCC)CCCCCC`, the Potency was 19.4 µM (active) and 13.8 µM (active). With `O=C(O)C(Cl)(Cl)Cl` the Potency was “inactive”. In the case of `Nc1ccc(-c2ccc(N)cc2)cc1`, the Potency was “inactive”. For `CC(=O)[O][Hg][c]1ccccc1`, the Potency was 2.98 µM (active) and 3.04 µM (active) and 4.33 µM (active). In the case of `CCOP(=S)(OCC)Oc1ccc2c(C)c(Cl)c(=O)oc2c1`, the Potency was “inactive”. For `C1CCC(NC2CCCCC2)CC1`, the Potency was “inactive”. For `O=C(O)CC(O)(CC(=O)O)C(=O)O`, the Potency was “inactive”. In the case of `Cc1cc(Cl)ccc1N`, the Potency was “inactive”. With `C[C@]12CCC(=O)C=C1CC[C@@H]1[C@@H]2CC[C@]2(C)C(=O)CC[C@@H]12` the Potency was “inactive”. With `OCCOc1ccccc1` the Potency was “inactive”. In the case of `COc1ccc(N)cc1`, the Potency was “inactive”. With `O=C(O)c1nc(Cl)ccc1Cl` the Potency was “inactive”. With `CCCC[n+]1cccc(C)c1` the Potency was “inactive”. With `CCCC[N+]1(C)CCCC1` the Potency was “inactive”. With `COc1ccccc1N` the Potency was “inactive”. With `O=[N+]([O-])c1ccccc1O` the Potency was “inactive”. In the case of `CCCC[n+]1ccccc1`, the Potency was “inactive”. In the case of `CCCCn1cc[n+](C)c1C`, the Potency was “inactive”. In the case of `Cc1cc(Cl)ccc1OCC(=O)O`, the Potency was “inactive”. In the case of `CC(Cl)(Cl)C(=O)O`, the Potency was “inactive”. In the case of `O=C(O)CCl`, the Potency was “inactive”. With `CCCCCC[n+]1ccccc1` the Potency was “inactive”. For `Nc1ccc(Cl)cc1`, the Potency was “inactive”. In the case of `Cc1cc(-c2ccc(N)c(C)c2)ccc1N`, the Potency was “inactive”. In the case of `O=C(O)C(Cl)Cl`, the Potency was “inactive”. For `CCC(=O)C(CC(C)N(C)C)(c1ccccc1)c1ccccc1` (stereo not drawn), the Potency was “inactive”. In the case of `Nc1ccc(-c2ccc(N)c(Cl)c2)cc1Cl`, the Potency was “inactive”. For `COP(=O)(OC)OC=C(Cl)Cl`, the Potency was “inactive”. For `CCC[N+]1(C)CCCCC1`, the Potency was “inactive”.
